Data reported in PubChem BioAssay (NCATS).
Results filed as inconclusive are left out. A call without a number means that no potency is given here. The source made the active and inactive calls. Unless noted, calls come from the whole dose curve; as a rule, active = well fitted curve in the direction sought with a large enough effect; inconclusive = small, poorly fitted or top-dose-only effect, or another doubt; inactive = no such curve, though single readings can be large; an effect the other way counts as inactive or inconclusive.

Experiments:
[1] = molecular target: Ubiquitin carboxyl-terminal hydrolase 2 (Homo sapiens) (UniProt O75604); test: qHTS Validation Assay for Inhibitors of Ubiquitin-specific Protease USP2a Using CHOP2 as the Reporter (AID 463106); conditions: USP2a cleavage of CHOP2 reporter, enzymatic; series mostly up to 38.3 µM
Sequence of Ubiquitin carboxyl-terminal hydrolase 2 (Homo sapiens) (O75604 whole entry, looked up): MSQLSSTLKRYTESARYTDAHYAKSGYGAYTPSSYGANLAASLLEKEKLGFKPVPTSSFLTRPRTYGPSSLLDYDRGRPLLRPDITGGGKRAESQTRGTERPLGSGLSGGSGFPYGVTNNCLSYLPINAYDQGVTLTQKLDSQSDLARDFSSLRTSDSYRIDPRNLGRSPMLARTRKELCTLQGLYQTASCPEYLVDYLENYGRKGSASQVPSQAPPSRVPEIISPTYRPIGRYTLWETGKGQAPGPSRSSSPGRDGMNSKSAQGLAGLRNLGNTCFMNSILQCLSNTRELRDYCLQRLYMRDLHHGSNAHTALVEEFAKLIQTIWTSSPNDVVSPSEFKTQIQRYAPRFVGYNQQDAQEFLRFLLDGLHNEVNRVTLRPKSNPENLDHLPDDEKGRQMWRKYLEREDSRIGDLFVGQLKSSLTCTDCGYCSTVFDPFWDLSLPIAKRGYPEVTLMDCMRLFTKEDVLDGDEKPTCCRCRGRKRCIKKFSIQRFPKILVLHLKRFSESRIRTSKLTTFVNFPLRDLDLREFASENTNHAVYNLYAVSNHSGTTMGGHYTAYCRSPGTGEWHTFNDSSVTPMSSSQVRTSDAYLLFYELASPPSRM
How it was run: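 Fluorescence read-out at Ex 485nm/Em 531nm after 60min RT, following addition of 25nM Ub-CHOP2 plus 25nM reporter substrate to USP2 core (10nM) pretreated 30min with compound. Data normalized to NEM full inhibition; concentration-response curves fitted.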

[2] = molecular target: Tumor susceptibility gene 101 protein (Homo sapiens) (UniProt Q99816); test: qHTS Validation Assay for Iinhibitors of HIV-1 Budding by Blocking the Interaction of PTAP/TSG101 (AID 485342; calls by dose curve); conditions: TSG101-PTAP binding, fluorescence polarization, 4-point titration; series mostly up to 115 µM
Sequence of Tumor susceptibility gene 101 protein (Homo sapiens) (Q99816 whole entry, looked up, the tested form may be a part): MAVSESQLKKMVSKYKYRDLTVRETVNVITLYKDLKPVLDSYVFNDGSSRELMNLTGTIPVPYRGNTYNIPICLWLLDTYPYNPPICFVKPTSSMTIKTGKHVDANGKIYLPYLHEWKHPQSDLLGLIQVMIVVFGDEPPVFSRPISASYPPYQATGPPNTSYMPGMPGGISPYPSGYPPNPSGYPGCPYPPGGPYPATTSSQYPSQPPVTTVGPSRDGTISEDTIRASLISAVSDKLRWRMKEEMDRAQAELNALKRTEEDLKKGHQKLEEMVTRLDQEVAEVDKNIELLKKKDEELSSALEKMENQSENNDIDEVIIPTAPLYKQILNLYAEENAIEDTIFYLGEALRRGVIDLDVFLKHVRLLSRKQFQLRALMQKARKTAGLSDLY
How it was run: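 Compound wells held the Tsg101 binding domain (10 uM) and a FITC-conjugated PTAP peptide (50 nM) in buffer at pH 7.5 containing 0.15 M NaCl and 0.01% Tween 20; polarization was recorded after 20 min, r.t.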

[3] = qHTS Validation Assay to Find Inhibitors of Chronic Active B-Cell Receptor Signaling (AID 485345; active = well fitted curve in the direction sought with a large enough effect in the main read-out, with a control signal flat, not every such curve was filed as active); conditions: ABC-DLBCL cells, chronic BCR signaling reporter, CBG luciferase; series mostly up to 46.1 µM
How it was run: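 TMD8 ABC-DLBCL cells stably carrying doxycycline-inducible IkappaBalpha–green luciferase fusion plus unfused red luciferase; compounds 46 uM to 3 nM, 4 h at 37C with doxycycline. Corrected green/red luminescence ratio normalized to 10 uM MG-132 and basal cell wells; curves fitted.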

[4] = molecular target: Beta-2 adrenergic receptor (Homo sapiens) (UniProt P07550); test: qHTS validation assay of beta-arrestin-biased ligands of beta2-adrenergic receptor (AID 485366); conditions: cell-based beta-arrestin recruitment to ADRB2, qHTS; series mostly up to 46.1 µM
Sequence of Beta-2 adrenergic receptor (Homo sapiens) (P07550 whole entry, looked up): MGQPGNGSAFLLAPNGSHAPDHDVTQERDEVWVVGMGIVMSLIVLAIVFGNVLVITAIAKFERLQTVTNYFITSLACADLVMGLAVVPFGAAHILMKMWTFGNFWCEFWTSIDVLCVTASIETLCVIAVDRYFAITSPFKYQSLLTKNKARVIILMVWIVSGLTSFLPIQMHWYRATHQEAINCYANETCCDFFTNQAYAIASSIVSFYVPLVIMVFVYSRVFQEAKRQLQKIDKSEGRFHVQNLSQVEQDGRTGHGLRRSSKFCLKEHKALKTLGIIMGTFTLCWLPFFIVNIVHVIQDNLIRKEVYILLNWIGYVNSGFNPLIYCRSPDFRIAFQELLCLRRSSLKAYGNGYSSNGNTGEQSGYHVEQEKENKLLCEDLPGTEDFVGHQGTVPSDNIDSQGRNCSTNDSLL
How it was run: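 Agonist activity is measured as luciferase luminescence downstream of beta-arrestin recruitment to recombinant beta2-AR in Tango cells. Exposure lasts 18 hr at 37 degrees C, and curves are categorized by r2, response size and activity.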

[5] = Quantitative high throughput screen for delayed death inhibitors of the malarial parasite plastid, 48 hour incubation (AID 488752); conditions: Plasmodium falciparum growth; series mostly up to 28.7 µM; note: nearly all actives have a fitted effect of over 65% in size; note: potency is the fitted concentration of half-maximal effect
How it was run: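 Cultures: infected erythrocytes at final 2% hematocrit and 0.1% parasitemia in Albumax-supplemented RPMI. Parasites express integrated firefly luciferase. Incubation with compound lasts 48 h before luminescent detection of remaining reporter activity.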

[6] = molecular target: Thioredoxin reductase 1, cytoplasmic (Rattus norvegicus) (UniProt O89049); test: qHTS Assay for Substrates of Mammalian Selenoprotein Thioredoxin Reductase 1 (TrxR1) (AID 488772); conditions: purified TrxR1, NADPH consumption substrate assay; series mostly up to 57.1 µM;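 note: a drop in NADPH fluorescence below the no-compound background marks a TrxR1 substrate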
Sequence of Thioredoxin reductase 1, cytoplasmic (Rattus norvegicus) (O89049 whole entry, looked up): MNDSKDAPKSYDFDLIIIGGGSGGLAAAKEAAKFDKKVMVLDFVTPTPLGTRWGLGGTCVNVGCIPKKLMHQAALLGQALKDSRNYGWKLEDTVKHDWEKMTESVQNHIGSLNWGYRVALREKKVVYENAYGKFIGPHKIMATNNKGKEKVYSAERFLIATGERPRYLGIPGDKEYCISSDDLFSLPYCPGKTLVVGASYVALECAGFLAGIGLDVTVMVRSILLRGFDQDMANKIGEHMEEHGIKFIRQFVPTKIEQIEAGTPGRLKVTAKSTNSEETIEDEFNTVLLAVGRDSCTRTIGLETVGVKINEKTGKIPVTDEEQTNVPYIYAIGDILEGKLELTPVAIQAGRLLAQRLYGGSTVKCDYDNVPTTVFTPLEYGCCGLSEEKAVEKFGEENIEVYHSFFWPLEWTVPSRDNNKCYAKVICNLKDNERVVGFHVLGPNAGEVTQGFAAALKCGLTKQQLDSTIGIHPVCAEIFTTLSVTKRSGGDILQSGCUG
How it was run: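 In this dual-purpose format, potential substrates are identified from the first fluorescence read after selenite addition, not from the 8-minute delta. Rat enzyme is preincubated with NADPH and then with compound at ~22 deg C.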

[7] = molecular target: Thioredoxin reductase 1, cytoplasmic (Rattus norvegicus) (UniProt O89049); test: qHTS Assay for Inhibitors of Mammalian Selenoprotein Thioredoxin Reductase 1 (TrxR1) (AID 488773); conditions: purified TrxR1 enzyme activity; Potency: inhibition; series mostly up to 57.1 µM; note: nearly all actives have a fitted effect of over 40% in size; note: potency is the fitted concentration of half-maximal effect
How it was run: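 Inhibition is scored from the loss of NADPH fluorescence between first and last reads of an 8-min kinetic run. Selenite (400 uM) was the substrate, added after 15 min compound preincubation at room temperature.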

[8] = Quantitative high throughput screen for delayed death inhibitors of the malarial parasite plastid, 96 hour incubation (AID 488745); conditions: Plasmodium falciparum growth; series mostly up to 28.7 µM; note: nearly all actives have a fitted effect of over 70% in size; note: potency is the fitted concentration of half-maximal effect
How it was run: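 Two-generation (96 h) exposure of luciferase-reporter P. falciparum in erythrocytes, 2% hematocrit, 0.1% parasitemia final, 37 C, 5% CO2, RPMI 1640 with 0.5% Albumax. Growth inhibition scored by reduced luminescence.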

[9] = molecular target: ATP-dependent 6-phosphofructokinase (Trypanosoma brucei brucei) (UniProt O15648); test: qHTS Validation Assay to Find Inhibitors of T. brucei phosphofructokinase (AID 485368); note: potency is the fitted concentration of half-maximal effect; conditions: T. brucei PFK enzyme assay, qHTS 7-point titration; series mostly up to 57.5 µM
Sequence of ATP-dependent 6-phosphofructokinase (Trypanosoma brucei brucei) (O15648 whole entry, looked up): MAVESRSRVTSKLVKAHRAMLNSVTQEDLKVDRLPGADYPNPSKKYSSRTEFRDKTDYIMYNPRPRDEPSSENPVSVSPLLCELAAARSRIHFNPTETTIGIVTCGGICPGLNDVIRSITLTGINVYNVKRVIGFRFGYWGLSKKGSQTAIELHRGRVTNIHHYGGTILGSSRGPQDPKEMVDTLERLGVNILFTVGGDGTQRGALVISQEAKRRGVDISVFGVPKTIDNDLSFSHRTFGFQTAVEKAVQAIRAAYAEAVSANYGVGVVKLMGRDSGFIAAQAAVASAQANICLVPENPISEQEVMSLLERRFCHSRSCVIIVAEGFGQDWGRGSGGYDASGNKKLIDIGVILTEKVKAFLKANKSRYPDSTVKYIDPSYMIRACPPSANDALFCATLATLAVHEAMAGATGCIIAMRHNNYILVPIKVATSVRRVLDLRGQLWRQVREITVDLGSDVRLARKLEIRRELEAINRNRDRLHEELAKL
How it was run: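 Inhibition derived from concentration-response curves of luminescence, ranked by r2, response size and curve class; the underlying reaction used 1.25 nM PFK, 0.1 mM ATP and 0.5 mM F6P, 45 min, room temperature.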

SMILES | Potency [1] | outcome [2] | Potency [3] | outcome [4] | Potency [5] | outcome [6] | Potency [7] | Potency [8] | Potency [9]
CC(N)Cc1c[nH]c2ccc(O)cc12 (stereo unspecified) | inactive | inactive | inactive | inactive | inactive | inactive | inactive |  | 
CCCCCCC(C)(C)c1ccc([C@@H]2C[C@H](O)CC[C@H]2CCCO)c(O)c1 | inactive | inactive | inactive | inactive | 11.7 µM (active) |  | inactive | 4.65 µM (active) | 
CC(=O)NBr | inactive | inactive | inactive | inactive | inactive |  | inactive | inactive | 
C[N+]1(C)CCc2cc3c(cc2[C@H]1[C@@H]1OC(=O)c2c1ccc1c2OCO1)OCO3 | inactive | inactive | inactive | inactive |  | inactive | inactive |  | 
O=P(O)(O)C(Cl)(Cl)P(=O)(O)O |  |  |  |  | inactive |  |  | inactive | 
CCN(CC)c1ncnc2c1ncn2[C@@H]1O[C@H](COP(=O)(O)OP(=O)(O)C(Br)(Br)P(=O)(O)O)[C@@H](O)[C@H]1O |  |  |  |  | inactive |  |  | inactive | 
O=C(O)c1cc[c]([Hg][Cl])cc1 | inactive | inactive |  | inactive | 4.15 µM (active) | inactive | 0.299 µM (active) | 2.08 µM (active) | 0.269 µM (active)
OCc1cnc[nH]1 | inactive | inactive | inactive | inactive |  | inactive | inactive |  | 
N#CC(C#N)=Cc1cc(O)c(O)c(O)c1 |  |  |  |  | inactive |  |  |  | 
COc1ccc2c(c1)/C(=C/c1cnc[nH]1)C(=O)N2 | inactive | inactive |  | inactive |  | inactive | inactive |  | 
CC(C)CC(NP(=O)(O)O[C@@H]1O[C@@H](C)[C@H](O)[C@@H](O)[C@H]1O)C(=O)NC(Cc1c[nH]c2ccccc12)C(=O)O (stereo partly specified) |  |  |  |  | inactive |  |  | inactive | 
C=CCN1CCc2cccc3c2[C@H]1Cc1ccc(O)c(O)c1-3 | inactive | inactive |  | inactive |  |  | 5.97 µM (active) |  | 
Ic1ccccc1CNC1C2CCN(CC2)C1C(c1ccccc1)c1ccccc1 (stereo unspecified) | inactive | inactive |  | inactive |  | inactive | inactive |  | 
CN1CCc2cc(O)cc3c2[C@H]1Cc1ccc(O)c(O)c1-3 | inactive | inactive | inactive | inactive |  | inactive | 13.4 µM (active) |  | 
C[C@H](Cc1ccc2c(c1)OC(C(=O)O)(C(=O)O)O2)NC[C@H](O)c1cccc(Cl)c1 | inactive | inactive | inactive |  | inactive | inactive | inactive | inactive | 
CC(C)NP(=O)(NC(C)C)OP(=O)(NC(C)C)NC(C)C | inactive | inactive | inactive | inactive | inactive | inactive | inactive |  | 
CCCN1CCCC2Cc3[nH]ncc3CC21 (stereo unspecified) |  |  |  |  | inactive |  |  | inactive | 
CCCN(CCC)CCc1c[nH]c2ccc(C(N)=O)cc12 | inactive | inactive | inactive | inactive | inactive |  | inactive | inactive | 
